{"source": "PubChem BioAssay AID463190", "about": "(Sanford-Burnham Center for Chemical Genomics, 2010)", "note": "The whole screen tested about 330,000 compounds, of which about 7,300 (2.2%) were called active. Only a selection was taken, and actives are over-represented in it overall. A number with no mark means an inactive call.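 Rule for the calls: active = inhibition of at least 40%; inactive = the rest.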", "data": [{"test": "growth inhibition of tim10-1 ts yeast – luminescence, uHTS, primary screen (AID 463190);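 note: mutant grown at 25 °C; 0% = DMSO wells with yeast and 100% = wells holding no yeast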", "conditions": "S. cerevisiae tim10-1 ts strain growth, BacTiter-Glo, 24 h; at 20 µM; active compounds read high", "values": [{"compound": "CCc1ccccc1N1CN(Cc2ccco2)CNC1=S", "inhibition": "17.4%"}, {"compound": "Cc1cccc(NC(=O)c2cc([N+](=O)[O-])ccc2N2CCN(C)CC2)c1", "inhibition": "10%"}, {"compound": "O=C(COC(=O)c1cccc(Cl)c1)NC1CCCCCCC1", "inhibition": "8.83%"}, {"compound": "Cc1ccc(Oc2cnn(-c3ccccc3)c(=O)c2Br)cc1", "inhibition": "42.1% (active)"}, {"compound": "Cc1cc2c(=O)n(C)c(SCC(=O)c3cc4ccccc4o3)nc2s1", "inhibition": "29.9%"}, {"compound": "Cc1cccc(NS(=O)(=O)c2cccc(C(=O)NNC(=O)c3ccccc3O)c2)c1", "inhibition": "21.6%"}, {"compound": "Cc1sc2nc(CC(N)=O)[nH]c(=O)c2c1-c1ccccc1", "inhibition": "6.26%"}, {"compound": "Cc1occc(=O)c1OCc1ccc(F)cc1", "inhibition": "1.21%"}, {"compound": "Cc1ccc(N2CCN(C(=O)c3cccs3)CC2)c(C)c1", "inhibition": "-6.62%"}, {"compound": "COc1ccc2[nH]c(C(=O)N/N=C/c3cc(OC)c(OC)c(OC)c3)cc2c1", "inhibition": "20.1%"}, {"compound": "COc1cc(/C=N/n2c(C)n[nH]c2=S)ccc1OCc1ccccc1", "inhibition": "34.8%"}, {"compound": "COc1ccc(-n2c(=S)[nH]c3sc4c(c3c2=O)CCc2ccccc2-4)cc1", "inhibition": "6.58%"}, {"compound": "O=C1/C(=C\\c2ccccc2Cl)SC(=S)N1CCC(=O)N1CCCc2ccccc21", "inhibition": "41.3% (active)"}, {"compound": "O=[N+]([O-])/C=C/c1ccc2c(ccn2Cc2ccccc2)c1", "inhibition": "-97.4%"}, {"compound": "CC(C)C(O)C1CCN(Cc2nc(Cc3ccccc3Cl)no2)CC1", "note": "(stereo not given)", "inhibition": "15.8%"}, {"compound": "C#CC(CCN1CCCCC1)(OC)c1ccccc1", "note": "(stereo not given)", "inhibition": "7.91%"}, {"compound": "Cc1cccc(C2=N/C(=C/c3cccs3)C(=O)O2)c1", "inhibition": "31.5%"}, {"compound": "Oc1c(CN2CCN(c3ccc(F)cc3)CC2)cc(Cl)c2cccnc12", "inhibition": "45.3% (active)"}, {"compound": "Cc1ccoc1C(=O)Nc1cccc(Oc2ccccc2)c1", "inhibition": "49.3% (active)"}, {"compound": "O=C(Oc1c(-c2ccco2)oc2ccccc2c1=O)c1cccnc1", "inhibition": "45.4% (active)"}, {"compound": "CC(CNS(=O)(=O)c1ccc(Br)cc1)CN(C)C", "note": "(stereo not given)", "inhibition": "6.17%"}, {"compound": "N#CC1(C#N)C(C(=O)C23CC4CC(CC(C4)C2)C3)C12CCOCC2", "note": "(stereo not given)", "inhibition": "47.6% (active)"}, {"compound": "Cc1ccc(C(C[N+](=O)[O-])c2c(C)cc3ccccn23)cc1", "note": "(stereo not given)", "inhibition": "41.6% (active)"}, {"compound": "O=C(CSc1nc(Nc2ccccc2)nc(N2CCOCC2)n1)Nc1cc(Cl)ccc1O", "inhibition": "-0.275%"}, {"compound": "CC(=O)NCCNC(=O)c1cc(-c2cccc3ccccc23)nc2ccccc12", "inhibition": "3.15%"}, {"compound": "CCC1(CC)Cc2ccccc2-c2nc3ccccc3c(=O)n21", "inhibition": "16.4%"}, {"compound": "Cc1ccc(C(=O)N/N=C\\c2cc(Br)c(Br)o2)cn1", "inhibition": "3.87%"}, {"compound": "COC(=O)CNC(=O)c1cc(-c2ccncc2)nc2ccccc12", "inhibition": "13.6%"}, {"compound": "CSC1=N/C(=C\\C=C\\c2cccs2)C(=O)S1", "inhibition": "47.1% (active)"}, {"compound": "O=S1(=O)CCO[C@H]2Cc3ccccc3[C@H]2N1Cc1ccccc1", "inhibition": "10%"}, {"compound": "CC(C)CC(=O)NC(=S)Nc1ccc(F)cc1F", "inhibition": "49.5% (active)"}, {"compound": "COC(=O)CCc1sc(Nc2ccc(Br)cc2)nc1-c1ccc(OC)cc1", "inhibition": "46.4% (active)"}, {"compound": "COC(=O)c1cccc([N+](=O)[O-])c1CS(=O)(=O)c1ccc(C)cc1", "inhibition": "24.5%"}, {"compound": "CCOC(=O)C1CCCN(S(=O)(=O)c2ccc3c(c2)C(C)(C)C(=O)N3C)C1", "note": "(stereo not given)", "inhibition": "-10.8%"}, {"compound": "COc1ccccc1/C=C/C1=NC(=C\\N(C)C)/C(=O)O1", "inhibition": "21%"}, {"compound": "CCc1ccc(C(=O)NC(=S)Nc2ccccc2N2CCOCC2)cc1", "inhibition": "40.2% (active)"}, {"compound": "CC(=O)N1CCN(CC(=O)Nc2ccc(SC(F)F)cc2)CC1", "inhibition": "-0.192%"}, {"compound": "COc1ccc(-c2c(C#Cc3ccccc3)c3ccccc3n2C)cc1", "inhibition": "14.3%"}, {"compound": "Nc1cc(C(F)(F)F)ccc1N1CCOCC1", "inhibition": "11.6%"}, {"compound": "Cc1nc2ccc(C(=O)N3CCSCC3)cc2s1", "inhibition": "4.92%"}, {"compound": "CC1CCCC(C)N1C(=O)CN1CCN(c2nc(-c3ccc(F)cc3)cs2)CC1", "note": "(stereo not given)", "inhibition": "56.2% (active)"}, {"compound": "COc1ccc(Cl)cc1NC(=O)Cn1nc(-c2ccc(C)cc2)n(C)c1=S", "inhibition": "2.15%"}, {"compound": "CN1CCC(CN)(N2CCN(c3ccccc3)CC2)CC1", "inhibition": "16.4%"}, {"compound": "CCOc1cc(/C=N/NC(=O)c2cc(-c3ccccc3)nc3ccccc23)ccc1O", "inhibition": "11.6%"}, {"compound": "Cc1ccc(NC(=O)CSc2cccc3cccnc23)c(C)c1", "inhibition": "25.4%"}, {"compound": "CSC(=S)N/N=C/c1c[nH]c2ccccc12", "inhibition": "54.2% (active)"}, {"compound": "COc1ccc(S(=O)(=O)N2CCCCC2)cc1NC(=O)COc1ccccc1", "inhibition": "7.99%"}, {"compound": "CC(=O)c1ccccc1OCc1ccc(C(=O)c2ccccc2)cc1", "inhibition": "9.55%"}, {"compound": "COc1ccc(-c2oc3ncnc(NCCCO)c3c2-c2ccc(OC)cc2)cc1", "inhibition": "9.86%"}, {"compound": "COc1ccc(S(=O)(=O)/N=C2\\C=C(NS(=O)(=O)c3ccccc3)C(=O)c3ccccc32)cc1", "inhibition": "31.1%"}, {"compound": "Cc1ccc(OS(=O)Nc2cccc3nccnc23)cc1", "note": "(stereo not given)", "inhibition": "54.6% (active)"}, {"compound": "CCOC(=O)/C=C/CN(C(=O)OC(C)(C)C)S(=O)(=O)N1CC=CC1", "inhibition": "17.9%"}, {"compound": "C/C(=N\\NC(=O)CNc1cccc2ccccc12)c1ccc(Br)s1", "inhibition": "41.9% (active)"}, {"compound": "O=C(Nc1ccc2sc3ccccc3c(=O)c2c1)c1ccccc1Cl", "inhibition": "4.71%"}, {"compound": "CCCC(NCC(=O)Nc1ccccc1C(=O)NC1CC1)c1ccccc1", "note": "(stereo not given)", "inhibition": "11.8%"}, {"compound": "Cc1ccc(N=Cc2c(O)n(-c3nccs3)c(=O)c3ccccc23)c(C)c1", "inhibition": "9.76%"}, {"compound": "Cc1ccnc(SCCn2c(N(C)Cc3ccccc3)nc3c2c(=O)n(C)c(=O)n3C)n1", "inhibition": "30%"}, {"compound": "CC(=O)N1N=C(c2ccccc2)OC1c1cccnc1", "note": "(stereo not given)", "inhibition": "7.21%"}, {"compound": "N/C(=N\\OC(=O)/C=C/c1ccccc1)c1ccc(Br)cc1", "inhibition": "25.9%"}, {"compound": "CCCCN=C1N/C(=C\\c2ccco2)C(=O)N1c1ccccc1", "inhibition": "28%"}, {"compound": "O=CN1CCN(C(=O)c2ccc3c(c2)OCO3)CC1", "inhibition": "-19.2%"}, {"compound": "CN(CC(=O)Nc1c(Cl)cccc1Cl)C(=O)c1ccncc1", "inhibition": "1.02%"}, {"compound": "O=S(=O)(Nc1cccc(Oc2ccc(Cl)cc2)n1)c1ccc(F)cc1", "inhibition": "43.9% (active)"}, {"compound": "CC1(C)CC(=O)C(C=NCCN2CCN(C(=S)Nc3cccc(Cl)c3)CC2)=C(O)C1", "inhibition": "6.34%"}, {"compound": "O=C(NCC(c1cccs1)N1CCOCC1)c1cc(Cl)ccc1[N+](=O)[O-]", "note": "(stereo not given)", "inhibition": "3.29%"}, {"compound": "Cc1nn(C)c(C)c1NS(=O)(=O)c1ccc(OC(F)(F)F)cc1", "inhibition": "-1.38%"}, {"compound": "Cn1c(Cc2cccs2)nnc1SCC(=O)Nc1ccccc1", "inhibition": "10.8%"}, {"compound": "Cc1ccnc(N2CCN(C(=O)CSc3nc4ccccc4nc3N3CCCCC3)CC2)c1", "inhibition": "2.78%"}, {"compound": "O=C(CNC(=O)c1cccs1)N/N=C/c1cccc(Br)c1", "inhibition": "22%"}, {"compound": "O=S(=O)(Nc1cc(Cl)ccc1N1CCOCC1)c1ccccc1Cl", "inhibition": "12%"}, {"compound": "CC(=O)c1ccc(NC(=O)c2ccc3c(Cl)c4c(nc3c2)CCCC4)cc1", "inhibition": "13.3%"}, {"compound": "NS(=O)(=O)c1ccc(CCNC(=O)Nc2ccc(Cl)cc2)cc1", "inhibition": "8.7%"}, {"compound": "CCc1ccc(-c2cc(C(=O)NCc3ccco3)c3ccccc3n2)s1", "inhibition": "45.4% (active)"}, {"compound": "COc1cccc(-n2c(=S)sc3c(=O)n(-c4ccccc4OC)c(SCC4OCCO4)nc32)c1", "inhibition": "4.35%"}, {"compound": "CCCOc1cccc(C(=O)NCCCNC(=O)c2cccnc2)c1", "inhibition": "-5.09%"}, {"compound": "O=C(COC(=O)/C=C/c1ccc(S(=O)(=O)N2CCCCCC2)cc1)NCc1ccccc1Cl", "inhibition": "35.9%"}, {"compound": "Cc1ccc2nc(N3CCN(C(=O)c4ccco4)CC3)sc2c1", "inhibition": "6.64%"}, {"compound": "Cc1ccc(C)c(CN2CCC(CNC(=O)Nc3ccc(C)c(F)c3)CC2)c1", "inhibition": "30.5%"}, {"compound": "COc1ccccc1C(=O)NNC(=O)c1ccc(NC(=O)c2ccccc2)cc1", "inhibition": "-9.84%"}, {"compound": "Cc1ccc(CC(=O)Nc2ccc(S(=O)(=O)N3CCOCC3)cc2)cc1C", "inhibition": "19%"}, {"compound": "O=C(c1cnc(Cl)c(Cl)c1)N1CCN(S(=O)(=O)c2ccc(F)cc2)CC1", "inhibition": "3.46%"}, {"compound": "CC1CCN(CCCNC(=O)CN2C(=O)CSc3ccc(S(=O)(=O)N4CCCCC4)cc32)CC1", "inhibition": "25.2%"}, {"compound": "C/C(CC(=O)Nc1cccc(F)c1)=N\\NC(=O)C(=O)NC1CCCCC1", "inhibition": "15.5%"}, {"compound": "O=c1nc(N2CCOCC2)nc2n1CCO2", "inhibition": "-13.4%"}, {"compound": "O=C(c1ccc(S(=O)(=O)c2ccccc2)cc1)N1CCCCCC1", "inhibition": "15.7%"}, {"compound": "Cn1c(=O)n(Cc2ccco2)c(=N)c2c3c(sc21)CCCC3", "inhibition": "12.5%"}, {"compound": "Cc1cccc(NC(=S)N2CCC(c3nc4ccccc4s3)CC2)c1", "inhibition": "47% (active)"}, {"compound": "CCCNC(=O)CCn1cc(-c2ccc(OC)cc2)nc1CCN", "inhibition": "-4.9%"}, {"compound": "COc1ccccc1C(=O)NCC(=O)NCCSc1ccc(Br)cc1", "inhibition": "12.5%"}, {"compound": "COc1ccc(C)cc1Nc1nc(C)nc2c1oc1ccccc12", "inhibition": "40.7% (active)"}, {"compound": "CC(C)C(OC(=O)c1cccs1)C(=O)NC1CCCCC1", "note": "(stereo not given)", "inhibition": "14.5%"}, {"compound": "Cc1ccc(CS(=O)(=O)c2ncc(Cl)c(C(=O)Nc3nnc(C)s3)n2)cc1", "inhibition": "20.6%"}, {"compound": "O=C(COC(=O)c1ccc(S(=O)(=O)N2CCc3ccccc3C2)cc1)NC(=O)NCc1ccco1", "inhibition": "0.504%"}, {"compound": "Cc1ccc(N2C(=O)CC(Sc3ncn[nH]3)C2=O)cc1", "note": "(stereo not given)", "inhibition": "30.2%"}, {"compound": "CCOC(=O)C1CCN(C(=O)Cn2nc(C)c3c(C)n(-c4ccccc4)nc3c2=O)CC1", "inhibition": "27.3%"}]}]}
